Compound activity as filed in PubChem.
VCAM1 pot = potentiators of TNFa-induced VCAM1 expression, primary screen, imaging, HUVEC, TNFa stimulus, immunofluorescence | activation, % at 2 µM | HUVEC TNFa-stimulated VCAM-1 immunofluorescence, high-content imaging; scaled per plate to unstimulated/TNFa-only wells | 93,000 tested, 0.19% active | AID 808, 2007;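 active = activation above the screen mean plus 3 SD, with well images confirming the hit on visual review, cut at about 28% in these data, passing the limit was not always enough; inconclusive = activation above that limit but images do not confirm it; inactive = activation not above that limit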;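 note: signal is the number of cytoplasmic VCAM-1 stained grains per positive cell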
VCAM1 pot conf = potentiators of TNFa-induced VCAM1 expression, confirmation, imaging, HUVEC, triplicate retest; 230 tested, under 10 active; HUVEC TNFa-stimulated VCAM-1 immunofluorescence imaging; activation, % at 2 µM; shares compounds with VCAM1 pot; AID 1034, 2008;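 active = activation above 30% in triplicate retests at 2 µM, then confirmed by visual review of the well images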;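 note: scaled per plate between unstimulated and TNFa-stimulated DMSO control wells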
An asterisk follows results filed as active; ? = inconclusive. The entries come from a sample that favours hits as a whole.

SMILES	VCAM1 pot	others
CCOc1ccc(-c2nnn(CC(=O)c3ccc4c(c3)OCCO4)n2)cc1	84*	VCAM1 pot conf=-20
CSc1cccc(NC(=O)c2c(Cl)cnn2C)c1	-33
O=C(Nc1ccc(N2CCOCC2)c(Cl)c1)c1cccnc1	56*	VCAM1 pot conf=-12
CCCNc1nc(Nc2ccc(C)cc2)nc(N2CCCC2)n1	-16
Cc1cccc(-c2noc(CCc3ccccc3)n2)c1	3
Cc1ccc2c(c1)-c1ccccc1S(=O)(=O)N2	32*	VCAM1 pot conf=-4
O=C(CC(=O)NN=C1CCCC1)NCCc1ccccc1	-10
O=C(Nc1ccc2c(c1)CCC2)C1COc2ccccc2O1 (stereo unspecified)	2
O=C(NCc1cccnc1)c1ccc(COc2cccc3ccccc23)o1	8
O=C(CCSc1nnc(-c2ccco2)o1)Nc1ccccc1	44*	VCAM1 pot conf=-16
CCOC(=O)C1CCCN(Cc2sccc2C)C1 (stereo unspecified)	-7
Cc1cc2nc(-c3ccc(NC(=O)C(C)C)cc3)oc2cc1C	58*	VCAM1 pot conf=-3
O=C(COC(=O)CCS(=O)(=O)c1ccc(Cl)cc1)NC1CCCCC1	54*	VCAM1 pot conf=-14
CCn1cc([N+](=O)[O-])c(C(=O)N2N=C3/C(=C/c4cccs4)CCCC3C2c2cccs2)n1 (stereo unspecified)	-44
COc1ccc(NC(=O)/C(Cl)=C(/Cl)S(=O)(=O)Cc2ccc(C)cc2)cn1	-51
CN(C)c1oc(-c2ccccc2Cl)nc1C#N	41*	VCAM1 pot conf=5
O=S(=O)(NCc1cc(-c2ccccc2Cl)no1)c1ccc(Cl)cc1	-3
NC(=O)C1CCN(C(=O)CSc2ccccn2)CC1	41*	VCAM1 pot conf=-6
CCC/C(=N/NC(=O)c1csc(C)c1C)c1ccc(Cl)s1	1
Cc1cc(NC(=O)CSc2nc3ccccc3c(=O)n2C2CCCC2)no1	-68
CCOc1ccc2nc(SCC(=O)NC(=O)NCc3ccco3)[nH]c2c1	-1
COC(=O)Cn1cc(C(=O)C2CC2)c2ccccc21	54*	VCAM1 pot conf=-11
Cc1cc(C(F)(F)F)nn1CC(=O)Nc1ccc(Br)c2cccnc12	-6
c1nc(N2CCOCC2)c2sc3nc(N4CCOCC4)c4c(c3c2n1)CCCC4	-8
COc1ccc(CCNC(=O)C2CCN(S(=O)(=O)N3CCCCCC3)CC2)cc1OC	3
SMILES	VCAM1 pot	others
CCN(C(=O)c1cccc(F)c1)c1ccccc1C	-9
COc1ccccc1CN(Cc1ccco1)S(=O)(=O)c1ccc(-n2cnnn2)c(OC)c1	43*	VCAM1 pot conf=-19
COc1ccc(OCC(=O)N2CC3(C)CC2CC(C)(C)C3)cc1 (stereo unspecified)	-18
COc1cc2cc(Br)cc(Br)c2nc1C	-8
Cc1cccc(N(CC(=O)N/N=C/c2ccc(OCC(=O)NCc3ccco3)cc2)S(C)(=O)=O)c1C	-78
CCOc1ccccc1C1CC(=O)NC2=C1C(=O)CC(C)(C)C2 (stereo unspecified)	7
COc1ccc(-c2cc(O)cc(O)c2)cc1	-1
C=CCNC(=O)/C(=C\C=C\c1ccccc1)NC(=O)c1ccc(OCCCC)cc1	4
Cc1cc(C)c2cc(CN(Cc3ccc4c(c3)OCO4)Cc3nnnn3Cc3ccco3)c(=O)[nH]c2c1	54*	VCAM1 pot conf=-5
O=C(CN1C(=O)NC2(CCCCCCC2)C1=O)N1CCOCC1	-8
Cc1ccc(OC(=O)CCC(=O)OCCCC(F)(F)C(F)(F)F)cc1	?	VCAM1 pot conf=-8
O=C(NCC1COc2ccccc2O1)C1CCN(S(=O)(=O)c2cccc3nsnc23)CC1 (stereo unspecified)	2
CCOC(=O)N1CCN(C(=O)c2cc(S(=O)(=O)N3CCCC3)cn2C)CC1	4
CC1CC(C)CN(c2nc3c(c(=O)n(C)c(=O)n3C)n2C)C1 (stereo unspecified)	-1
COc1ccc(OC)c(/C=C/C(=O)c2ccc(Cl)cc2)c1	-8
Cc1ccc(S(=O)(=O)NCC(c2cccnc2)N(C)C)cc1 (stereo unspecified)	-5
CCOC(=O)C(NC(C)=O)(N1CCc2ccccc2C1)C(F)(F)F (stereo unspecified)	-9
Cc1cc2n(n1)SC(Nc1cc(Cl)ccc1Cl)N2 (stereo unspecified)	-21
CCc1nnc(NC(=O)CSc2nnc(CSc3nc(C)cc(C)n3)o2)s1	-2
Cc1cccc(-n2c(SCc3cc(=O)n4c(C)cccc4n3)nc3[nH]ncc3c2=O)c1	0
Cc1c(NC(=O)CC2CC(C)OC2=O)c(=O)n(-c2ccccc2)n1C (stereo unspecified)	2
CC(C)(C)NC(=O)Cn1c(SCC(N)=O)nc2ccccc21	-1
NC(=O)c1cccc(S(=O)(=O)N2CC(c3ccccc3)CC2=O)c1 (stereo unspecified)	-1
CC(=O)c1c(C)cc(C)c(CSc2nnc(-c3ccco3)o2)c1C	16
COc1ccc(CN2CCCCC2C(=O)Nc2ccc(OC)c(OCC(C)C)c2)cc1OC (stereo unspecified)	-97
SMILES	VCAM1 pot	others
COc1ccc(C2/C(=C(\O)c3cccc(OC)c3)C(=O)C(=O)N2c2ccccn2)cc1 (stereo unspecified)	3
Cc1cc(C(=O)CN2C(=O)c3ccccc3C2=O)c(C)n1C1CC1	129*	VCAM1 pot conf=-14
O=C(NCC1CCCO1)c1c(O)c2c([nH]c1=O)CCCC2 (stereo unspecified)	8
CCOC(=O)c1ccccc1NC(=O)CSc1nnc(COc2ccccc2C)n1C	4
CCCCC(=O)Nc1ccccc1C(=O)N1CCOCC1	-4
COc1nc(C)nc2c1ccc1ccccc12	-6
COc1cccc(NC(=O)CSc2nc(N)cc(N)n2)c1	23
CCN(CC)c1ccc(-n2c(C)cc(C=O)c2C)cc1	-4
CCc1cccc(OCCCCN(CC)CC)c1	10
COc1cc(C2CC(=O)C=C(O)C2)cc(OC)c1OC (stereo unspecified)	16
Nc1nnc(SCCOc2ccc(Br)cc2)s1	2
CCNCC(O)COCC(O)CNCC (stereo unspecified)	-62
CC(=O)Nc1sc2c(c1CN1CCN(c3ccc(F)cc3)CC1)CCCC2	-5
CCn1c2c(c3cc(OCC(C)C)ccc31)CCCC2=O	47*	VCAM1 pot conf=-11
Cn1cc(SCC(=O)N2CCCc3ccccc32)c2ccccc21	-4
CCOc1ccc(-c2nnn(CC(=O)NCc3ccc4c(c3)OCO4)n2)cc1	4
O=c1[nH]c(NCc2ccco2)nnc1Cc1ccccc1Cl	-8
Cc1ccc(-c2nnc3sc(CCc4ccccc4)nn23)cc1	-3
COCc1cc(Sc2c(Cl)cccc2Cl)nc(-c2ccccc2)n1	8
COc1cccc(-c2nnc(SCCC(=O)O)n2C)c1	7
Cc1ccc(N2CC(C(=O)NCCc3ccc(S(N)(=O)=O)cc3)CC2=O)cc1 (stereo unspecified)	6
C=CCNC(=O)CC(=O)N/N=C/c1ccccc1F	0
CCOC(=O)c1nc2cc3n(c(C)c-2c1C)C(C)C(CC)=C3C (stereo unspecified)	28
